# ATXN2 expr inh: reduces ATXN2 reporter expression in HEK-293 cells; HEK-293 ATXN2-luciferase reporter, luminescence, 24 h; Potency, µM (highest dose often 57 µM), for inactives: top-dose activity change, negative = inhibition, usual class: inhibitors; hit rate 0.72% among 360,000; AID 1745845; note: % is set by controls: 0 for no effect and ±100 for the full control effect; nearly all actives have a fitted effect of over 55% in size
#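 ATXN2-luciferase reporter cells (luciferase flanked by upstream and downstream ATXN2 gene portions) were treated 24 h at 37 °C with compounds at up to 57 uM. SteadyGlo luminescence gave expression; GF-AFC fluorescence gave viability.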
# TDP1 cell CPT: DT40-hTDP1 cell growth loss with CPT. chicken DT40 Tdp1-/-;hTDP1 cells + 20 nM CPT, ATP luminescence, 48 h. Potency, µM (highest dose often 46.2 µM), inactives show at the highest dose activity change, negative = growth inhibition, usual class: inhibitors. hit rate 12% among 420,000; note: % is set by controls: 0 for no effect and ±100 for the full control effect; nearly all actives have a fitted effect of over 55% in size
#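 Cell growth measured by CellTiter-Glo luminescence after a minimum 48 h, 37 C compound exposure with 20 nM CPT in Tdp1-knockout DT40 cells stably expressing hTDP1, seeded 400/well; qHTS titration format.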
# HepG2 tox: counter-screen for TGF-b inhibitors: cytotoxicity in HepG2 cells; hit rate 0.76% among 410,000; Potency, µM (highest dose often 46.1 µM), without a hit: top-dose activity change, negative = cytotoxicity, hits mostly cytotoxic; AID 588856; HepG2 CAGA-GFP viability, ATP luminescence, 18 h
#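 CellTiter-Glo luminescence gave cytotoxicity after 18 hours at 37 degrees C. The cells were HepG2 CAGA-GFP in 1% FBS DMEM, stimulated with 500 pg/mL TGF-beta after compound addition. %Activity was normalised to no-cell wells (complete cell-killing) and DMSO (no toxicity), and curves were fitted and classified.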
# S2 tox: viability counter-screen for ATXN expression inhibitors; Potency, µM (titrated, usually from 56.7 µM), usual class: cytotoxic; hit rate 0.49% among 400,000; AID 651635; S2 cells (HEK-293 line with an ATXN2-luciferase reporter) viability, CellTiter-Fluor protease fluorescence, 24 h; note: nearly all actives have a fitted effect of over 40% in size
# TGFb SMAD3 inh: inhibitors of TGF-b signaling; HepG2 CAGA-GFP TGF-b/SMAD3 reporter, GFP fluorescence, 18 h; TGF-beta stimulated, 500 pg/mL final; Potency, µM (series often up to 46.1 µM), inactives show at the top dose activity, negative = inhibition, most hits filed as inhibitors; hit rate 1.2% among 410,000; note: % is set by controls: 0 for no effect and ±100 for the full control effect; nearly all actives have a fitted effect of over 65% in size
#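 Per well, imaged GFP fluorescence of HEPG2 CAGA-GFP cells gives the signal; cells get compound, then TGF-beta (500 pg/mL final), 18 h at 37 degrees C; %Activity versus -TGF-beta and +DMSO controls.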
# TDP1 cell noCPT: qHTS for Inhibitors of human tyrosyl-DNA phosphodiesterase 1 (TDP1): qHTS in cells in absence of CPT; Potency, µM (highest dose often 46.2 µM), for inactives: at the top dose activity change, negative = growth inhibition, actives largely listed as inhibitors; hit rate 15% among 420,000; AID 686978, 2013; DT40 Tdp1-/- hTDP1 cells, no CPT, ATP luminescence, 48 h; note: % is set by controls: 0 for no effect and ±100 for the full control effect; nearly all actives have a fitted effect of over 55% in size
#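 Chicken DT40 Tdp1-/- cells complemented with human TDP1, screened without camptothecin (DMSO vehicle only), 400 cells/well. Compounds pin-transferred, cells incubated at 37 °C for at least 48 hr. Growth read as ATP-dependent luminescence (CellTiter-Glo, 30 min at RT).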
# * hit, by the source's call; i = inactive; ? = inconclusive; / = not tested or not shown; [ ] = remark or other dose. Rows were chosen to be rich in hits. Some 17% of all compounds tested hit in one or more screens of this group. Calls come from the whole dose curve; as a rule, active = well fitted curve in the direction sought with a large enough effect; inconclusive = small, poorly fitted or top-dose-only effect, or another doubt; inactive = no such curve, though single readings can be large; an effect the other way counts as inactive or inconclusive. Potency is the fitted concentration of half-maximal effect.
SMILES,ATXN2 expr inh,TDP1 cell CPT,HepG2 tox,S2 tox,TGFb SMAD3 inh,TDP1 cell noCPT
COc1ccc(NC(=O)CN2C(=O)c3cccnc3Sc3ccccc32)cc1OC,3.0%,?,-5.9%,i,-10.9%,16.4µM*
O=C1[C@H]2[C@H](C=CC[C@H]2C(=O)N2CCN(c3ccccc3)CC2)CCN1Cc1ccccc1,0.1%,?,-8.6%,i,-10.7%,14.1µM*
CC(=O)C1=C(c2ccc(Cl)c(Cl)c2)N(C(C)=O)n2c(nnc2C2CCCCC2)S1,/,?,-2.8%,/,-6.6%,-26.5%
COc1cc(/C=C(/C#N)c2ccc(F)cc2)ccc1Oc1ccc([N+](=O)[O-])cn1,-28.1%,2.91µM*,-0.3%,i,-14.9%,3.66µM*
C[C@@H]1CN(C2CCN(Cc3nc(CC4CC4)no3)CC2)C[C@H](C)O1,-10.5%,1.6%,3.8%,i,1.2%,-1.5%
COc1ccccc1C(=O)Nc1ccnn1C1CCN(Cc2cc(C)c(C)cc2C)CC1,-33.2%,?,-67.0%,i,?,18.4µM*
COc1cc(-c2c(-c3cc(OC)c(OC)c(OC)c3)noc2C)ccc1F,-10.2%,0.092µM*,-24.8%,i,?,0.0073µM*
CC1=C(C(=O)Nc2ccccc2C)C(c2ccc[nH]2)n2ncnc2N1 (stereo not drawn),/,?,-0.4%,/,0.6%,?
Cc1ccc(NC(=O)CSc2ncc3c(n2)-c2ccc(Cl)cc2N(C)S3(=O)=O)cc1F,1.0%,23.1µM*,-13.3%,i,-0.5%,?
OCCN(CCO)CC(O)COCCC12CC3CC(CC(C3)C1)C2 (stereo not drawn),0.0%,?,-0.4%,i,14.0%,20.6µM*
COc1ccc(-n2cc(C(=O)c3cc4ccccc4oc3=O)c(C(C)=O)n2)cc1,32.9%,23.1µM*,-5.5%,i,0.0%,?
Cc1ccc2oc(=O)c3cc(C(=O)NCCCN4CCCCCC4)sc3c2c1,-6.2%,?,-10.2%,i,-4.7%,?
COc1ccc(C(=O)N/N=C/c2sc3ccccc3c2O)cc1,?,2.59µM*,-27.9%,/,0.0%,3.66µM*
O=C(/C=C/c1ccccc1)N(c1ccccn1)C1CCCCC1,-5.1%,?,-9.5%,i,-0.6%,?
CCN1C(=O)[C@H]2[C@@H](c3ccc(C)cc3)N[C@]3(CCCN(Cc4ccc(C)cc4)C3=O)[C@H]2C1=O,-14.3%,?,-8.2%,?,-5.4%,3.0%
COc1cc(Cl)c(C)cc1NC(c1ccccc1)c1nnc(-c2ccccc2Cl)o1 (stereo not drawn),/,?,-35.4%,/,17.8µM*,?
O=C1CCN(CCc2ccccc2)CCN1[C@H](CSc1ccccc1)c1ccccc1,3.1%,11.2µM*,-19.8%,?,?,11.2µM*
Cc1ccc(NC(=O)C2(c3ccccc3)CCCC2)nc1,3.4%,?,0.1%,i,-3.6%,14.6µM*
O=C(O)CCCCCNC(=O)OCC1c2ccccc2-c2ccccc21,-23.1%,4.11µM*,-26.5%,?,1.1%,11.6µM*
CCc1ccc(C2N=C(N)Nc3nc4ccccc4n32)cc1 (stereo not drawn),0.7%,16.4µM*,-16.7%,i,14.0%,18.4µM*
CCOC(=O)C1=C(C)NC2=C(C(=O)c3ccccc32)C1c1cccc2ccccc12 (stereo not drawn),-7.4%,?,-11.8%,?,?,11.6µM*
COc1ccc(N2CCN(C(=O)c3cc(-c4ccc(C)c(F)c4)on3)CC2)cc1,4.1%,-3.8%,-5.0%,i,0.8%,0.4%
Cc1cccn2c(=O)c(C=O)c(Cl)nc12,?,2.59µM*,-68.9%,?,15.8µM*,2.31µM*
Cc1cc(C)c(NC(=O)c2ccc3nc(C(C)C)oc3c2)c(C)c1,0.1%,?,-3.1%,i,1.8%,?
Cc1ccc2nc(-c3cccc(Br)c3)c(Cc3ccccn3)n2c1,6.1%,20.6µM*,-7.3%,?,-7.2%,?
SMILES,ATXN2 expr inh,TDP1 cell CPT,HepG2 tox,S2 tox,TGFb SMAD3 inh,TDP1 cell noCPT
CCc1cc(=O)oc2cc(C)cc(OC(C)C(=O)NCCN3CCOCC3)c12 (stereo not drawn),4.1%,3.9%,-8.1%,i,15.4%,-0.1%
Cc1cccc(CNC(=O)c2cc3cc(S(=O)(=O)N4CCCCC4)ccc3n2C)c1,/,?,-25.6%,/,8.7%,18.4µM*
CN(Cc1ccc(OC(F)F)cc1)C(=O)/C=C/c1ccc(S(=O)(=O)N2CCOCC2)cc1,-30.7%,18.4µM*,-45.1%,i,-18.2%,?
Cc1cc(Cl)ccc1NC(=O)C1CCCN(c2nnc(C)c3c(C)n(-c4ccccc4)nc23)C1 (stereo not drawn),0.7%,5.6%,9.7%,i,-0.8%,-13.6%
COC(=O)C1CCCCN1Cc1nc(N2CCCN(C(C)=O)CC2)c2ccccc2n1 (stereo not drawn),/,22.7%[9.04 µM],/,i,/,1.2%
CC(C)NC(=O)C1(C)CSCC(=O)N1C1CC1 (stereo not drawn),/,-20.6%,/,/,/,5.2%
CCCCCCN(C(=O)CCCN1C(=O)NC(c2ccc(-c3ccccc3)cc2)C(C(=O)OCc2ccccc2)=C1C)C(C)C(=O)NCCCC (stereo not drawn),-12.0%,?,-28.4%,?,?,16.4µM*
COc1cc(NS(=O)(=O)c2ccc3c(c2)CCCN3C(C)=O)cc(OC)c1OC,/,8.2µM*,-15.9%,/,-3.1%,9.2µM*
CC1CC=CC2C1C(=O)N(Cc1ccccc1)C2c1ccc(F)c(/C=C/c2ccccc2)c1 (stereo not drawn),/,/,1.1%,/,12.8%,/
COC(=O)C1=C(C(=O)OC)[C@@H]2N(C)c3ccc(OC)cc3[C@@]23C[C@@H](C(=O)OC)N(C(=O)c2ccc(Br)cc2)C3=N1,?,?,-29.0%,?,?,25.9µM*
COc1cc(/C=C2\COC/C(=C\c3ccc(O)c(OC)c3)C2=O)ccc1O,?,3.26µM*,-23.4%,/,6.31µM*,3.26µM*
CN(C)S(=O)(=O)c1ccc(C(=O)NCC(=O)N/N=C/c2ccco2)cc1,-14.1%,-3.4%,0.6%,i,-1.3%,16.1%
COC(=O)[C@H](Cc1ccc(O)cc1)NC(=O)Cn1cnc2c(SC)nc(N)nc21,-8.0%,-0.7%,-9.4%,i,-1.4%,-3.1%
COc1cc(C(=O)OCC(=O)NC2CCCCC2)cc(OC)c1OC,1.9%,-19.1%,-2.4%,i,9.2%,-29.5%
COc1ccc(NC(=O)CN2C(=O)NC3(CC(C)CC(C)(C)C3)C2=O)cc1S(=O)(=O)N1CCCCC1 (stereo not drawn),-4.4%,?,5.2%,i,?,?
CCC(=O)Nc1ccc(N/C(N)=N/c2nc(C)cc(C)n2)cc1,/,13µM*,-27.1%,i,?,14.6µM*
